Here are results for 10 compounds from PubChem BioAssay (Tox21).

SMILES strings stand for the structures. Several values for one entry are separate records, joined by “and”; a condition that tells them apart may be missing. Identical values can stand only once. A number with no mark means an inactive call. Results filed as inconclusive are left out. Activity calls are given as the source filed them. Calls follow the shape of the dose curve; as a rule, active = well fitted curve in the direction sought with a large enough effect in the repeat runs; inconclusive = weak or mixed curves; inactive = no such curve, though single readings can be large; an effect the other way counts as inactive or inconclusive.

Assay [1] in a line: Human pregnane X receptor (PXR) small molecule agonists, qHTS cell viability counter screen (AID 1346977). Also: nearly all actives have a fitted effect of over 50% in size. In short, it runs like this: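 After a 5hr pre-incubation, PXR-Luc HepG2 cells received compounds plus positive control in DMSO and were kept 24hr at 37C. Cell viability was quantified by fluorescence from CellTiter-Fluor added for the final hour.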
Assay [2] can be described thus: Caspase-3/7 induction in HepG2 cells by small molecules, qHTS assay (AID 1346978). Also: nearly all actives have a fitted effect of over 15% in size. An outline of the steps:
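Caspase-3/7 induction was measured by Caspase-Glo 3/7 luminescence (30 min, room temperature) after a 17 hr compound exposure of wild-type HepG2 cells seeded at 2,000 per well and pre-incubated 5 hr.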

The nature of assay [3]: Caspase-3/7 induction in CHO-K1 cells by small molecules, qHTS cell viability counter screen (AID 1346979). Also: nearly all actives have a fitted effect of over 35% in size. In short, it runs like this: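 Multiplexed with Caspase-Glo 3/7 in CHO-K1 cells, this counter screen added CellTiter-Fluor after 16hr of compound exposure and recorded fluorescence 1hr later.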
Assay [4] can be described thus: Caspase-3/7 induction in CHO-K1 cells by small molecules, qHTS assay (AID 1346980). Also: nearly all actives have a fitted effect of over 15% in size. An outline of the steps:
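Luminescent Caspase-Glo 3/7 read (30min, room temperature) quantified apoptosis induction. Cells were wild-type CHO-K1, treated with compound for 17hr at 37 C and 5% CO2.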

A short description of assay [5]: Caspase-3/7 induction in HepG2 cells by small molecules, qHTS cell viability counter screen (AID 1346981). Also: series mostly up to about 92 µM; nearly all actives have a fitted effect of over 30% in size. In short, it runs like this:
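In this quantitative HTS counter screen, compounds delivered in DMSO were left on unmodified HepG2 cells for 16 hr at 37 C. Viability was then determined fluorometrically with CellTiter-Fluor, in parallel with caspase-3/7 induction in the same wells.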

Assay [6] deals with Nuclear receptor subfamily 1 group I member 2 (Homo sapiens) (UniProt O75469). As to the kind of experiment: Human pregnane X receptor (PXR) small molecule agonists, qHTS assay (AID 1346982). Also: nearly all actives have a fitted effect of over 35% in size. Also: potency is read from the fitted curve at half-maximal effect. In short, it runs like this: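 Reporter HepG2 cells expressing PXR-Luc are cultured in charcoal-stripped FBS (5%), treated with compounds for 24 hr at 37 C, and assayed by ONE-Glo luminescence after 30 min at room temperature.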
Sequence of Nuclear receptor subfamily 1 group I member 2 (Homo sapiens) (O75469 whole entry, looked up): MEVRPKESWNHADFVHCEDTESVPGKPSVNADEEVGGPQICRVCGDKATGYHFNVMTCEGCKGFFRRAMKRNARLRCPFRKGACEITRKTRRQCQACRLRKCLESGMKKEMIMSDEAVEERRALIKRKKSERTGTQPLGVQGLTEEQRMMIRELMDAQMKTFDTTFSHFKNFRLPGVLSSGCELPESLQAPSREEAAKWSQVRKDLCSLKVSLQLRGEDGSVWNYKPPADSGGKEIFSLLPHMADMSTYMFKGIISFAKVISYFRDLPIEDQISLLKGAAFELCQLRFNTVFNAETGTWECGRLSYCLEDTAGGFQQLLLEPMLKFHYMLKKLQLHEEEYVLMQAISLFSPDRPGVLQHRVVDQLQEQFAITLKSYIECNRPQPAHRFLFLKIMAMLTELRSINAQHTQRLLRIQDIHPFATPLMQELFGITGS

Assay [7] concerns the target Nuclear receptor subfamily 1 group I member 2 (Rattus norvegicus) (UniProt Q9R1A7). The assay is described as follows: Rat pregnane X receptor (rPXR) activation by small molecules, qHTS assay (AID 1346983). Also: nearly all actives have a fitted effect of over 20% in size. Also: potency is read from the fitted curve at half-maximal effect. Particulars: rPXR luciferase reporter cells, One-Glo luminescence, 24 h; max activation: stronger effect = higher value. In short, it runs like this: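 Luminescent readout (One-Glo luciferase, 30 min room temperature) followed 24 hr compound treatment at 37 C of rPXR cells plated 2,000 per well and preincubated 5hr; qHTS format with compounds delivered in DMSO.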

For assay [8], the target named is Nuclear receptor subfamily 1 group I member 2 (Homo sapiens) (UniProt O75469). As to the kind of experiment: CYP3A4 induction through human pregnane X receptor (PXR) by small molecules, qHTS assay (AID 1346984). Also: nearly all actives have a fitted effect of over 40% in size. Also: potency is read from the fitted curve at half-maximal effect. In short, it runs like this: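 Induction measured in HepG2-based DPX-2 cells co-expressing human PXR and a CYP3A4 promoter-driven luciferase. After a 24-hour compound exposure, cells received CYP3A4 luciferin substrate at 3uM final for 3 hours, and light output was then recorded.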

Assay [9] has the same target. The assay is described as follows: Human pregnane X receptor (PXR) activation by small molecules, qHTS assay (AID 1346985). Also: nearly all actives have a fitted effect of over 40% in size. An outline of the steps: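 DPX-2 cells (HepG2 co-transfected with a PXR response element and a CYP3A4-promoter luciferase construct) were seeded at 2,000 per well, rested 5 hr at 37C, then exposed to DMSO-dissolved compounds for 24 hr. Activation was read as luciferase luminescence.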

The target in assay [10] is Cytochrome P450 2D6 (Homo sapiens) (UniProt P10635). The assay is described as follows: Cytochrome P450 Family 2 Subfamily D Member 6 (CYP2D6) small molecule antagonists: luciferase reporter qHTS assay (AID 1671196). Also: nearly all actives have a fitted effect of over 50% in size. Also: potency is read from the fitted curve at half-maximal effect. In short, it runs like this:
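Test chemicals meet CYP2D6 plus proluciferin substrate (10 min, RT); NADPH regenerating solution then drives turnover for 1 h. Detection reagent halts the reaction; luminescence measured after 20 min.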

Assay [11] addresses Cytochrome P450 2C19 (Homo sapiens) (UniProt P33261). The assay is described as follows: Cytochrome P450 Family 2 Subfamily C Member 19 (CYP2C19) small molecule antagonists: luciferase reporter qHTS assay (AID 1671197). Also: nearly all actives have a fitted effect of over 65% in size. Also: potency is read from the fitted curve at half-maximal effect. An outline of the steps:
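Luminescent readout of CYP2C19 activity: luciferin product detected 20 min after adding detection reagent. Before that, compound and enzyme-substrate mix preincubated 10 min at room temperature; NADPH-regenerating system started a 1 h, 37C reaction. Ketoconazole as positive control.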

Assay [12] deals with Cytochrome P450 2C9 (Homo sapiens) (UniProt P11712). The assay is described as follows: Cytochrome P450 Family 2 Subfamily C Member 9 (CYP2C9) small molecule antagonists: luciferase reporter qHTS assay (AID 1671198). Also: series mostly up to about 120 µM; nearly all actives have a fitted effect of over 50% in size. An outline of the steps:
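Enzyme-substrate mix preincubated with compound 10 min at room temperature; reaction started with NADPH regeneration solution, 1 h 37C. Luminescent luciferin product read after 20 min detection reagent.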

For assay [13], the target named is Cytochrome P450 1A2 (Homo sapiens) (UniProt P05177). As to the kind of experiment: Cytochrome P450 Family 1 Subfamily A Member 2 (CYP1A2) small molecule antagonists: luciferase reporter qHTS assay (AID 1671199). Also: nearly all actives have a fitted effect of over 50% in size. Also: potency is read from the fitted curve at half-maximal effect. In short, it runs like this:
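Steps: enzyme-substrate mix dispensed; test compounds and furafylline control pinned in; 10 min room temperature; NADPH regeneration solution added, 1 h; reaction stopped with luciferin detection reagent; luminescence read after 20 min.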

The target of assay [14] is Voltage-gated inwardly rectifying potassium channel KCNH2 (Homo sapiens) (UniProt Q12809). As to the kind of experiment: Human Ether-a-go-go-Related Gene (hERG) channel small molecule antagonists: fluorescence cell-based qHTS assay (AID 1671200). An outline of the steps:
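Cell line hERG-U2OS; dye FluxOR II, 1 h RT dark; Tl+ stimulus; ex 480/em 540 nm, read each second for 2 min.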

Assay [15] concerns the target Cytochrome P450 3A4 (Homo sapiens) (UniProt P08684). The assay is described as follows: Cytochrome P450 Family 3 Subfamily A Member 4 (CYP3A4) small molecule antagonists: luciferase reporter qHTS assay (AID 1671201). In short, it runs like this:
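Room-temperature assay throughout: 10 min compound–enzyme/substrate preincubation, 1 h reaction after NADPH regeneration solution, 20 min detection. Luciferin formed from proluciferin substrate is quantified by luminescence.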
% is scaled to controls: 0 for no effect and ±100 for the full control effect.

Sequence of Voltage-gated inwardly rectifying potassium channel KCNH2 (Homo sapiens) (Q12809 whole entry, looked up): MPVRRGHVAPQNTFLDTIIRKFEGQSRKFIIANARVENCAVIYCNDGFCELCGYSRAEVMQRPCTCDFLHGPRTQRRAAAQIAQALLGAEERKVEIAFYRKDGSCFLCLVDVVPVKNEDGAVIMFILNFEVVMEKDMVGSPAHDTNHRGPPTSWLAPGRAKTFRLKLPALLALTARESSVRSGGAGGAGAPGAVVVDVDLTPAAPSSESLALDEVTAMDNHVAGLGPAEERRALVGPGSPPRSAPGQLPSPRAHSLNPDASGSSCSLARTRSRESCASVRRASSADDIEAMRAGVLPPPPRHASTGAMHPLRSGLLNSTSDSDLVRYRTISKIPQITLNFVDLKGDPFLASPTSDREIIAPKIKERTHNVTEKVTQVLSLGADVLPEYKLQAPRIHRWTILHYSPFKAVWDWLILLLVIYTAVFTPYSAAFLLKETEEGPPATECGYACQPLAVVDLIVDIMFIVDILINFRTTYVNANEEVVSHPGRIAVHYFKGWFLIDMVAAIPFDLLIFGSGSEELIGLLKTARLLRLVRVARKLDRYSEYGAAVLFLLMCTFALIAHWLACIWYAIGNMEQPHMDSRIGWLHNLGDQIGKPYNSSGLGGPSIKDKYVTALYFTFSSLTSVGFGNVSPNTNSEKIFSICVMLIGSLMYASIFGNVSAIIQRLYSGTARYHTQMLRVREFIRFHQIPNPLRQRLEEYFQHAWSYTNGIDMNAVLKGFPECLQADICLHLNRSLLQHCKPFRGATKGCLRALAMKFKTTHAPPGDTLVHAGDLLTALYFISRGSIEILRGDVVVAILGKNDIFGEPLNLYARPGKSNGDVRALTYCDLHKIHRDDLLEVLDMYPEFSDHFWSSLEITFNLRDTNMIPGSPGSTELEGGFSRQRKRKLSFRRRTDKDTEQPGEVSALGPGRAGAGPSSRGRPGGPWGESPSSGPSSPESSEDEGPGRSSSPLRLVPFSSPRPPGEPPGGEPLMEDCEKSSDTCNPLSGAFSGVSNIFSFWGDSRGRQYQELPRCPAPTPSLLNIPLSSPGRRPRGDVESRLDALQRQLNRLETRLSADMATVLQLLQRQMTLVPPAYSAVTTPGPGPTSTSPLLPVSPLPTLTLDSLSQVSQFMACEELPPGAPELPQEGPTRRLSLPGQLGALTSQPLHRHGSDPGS
Sequence of Nuclear receptor subfamily 1 group I member 2 (Rattus norvegicus) (Q9R1A7 whole entry, looked up): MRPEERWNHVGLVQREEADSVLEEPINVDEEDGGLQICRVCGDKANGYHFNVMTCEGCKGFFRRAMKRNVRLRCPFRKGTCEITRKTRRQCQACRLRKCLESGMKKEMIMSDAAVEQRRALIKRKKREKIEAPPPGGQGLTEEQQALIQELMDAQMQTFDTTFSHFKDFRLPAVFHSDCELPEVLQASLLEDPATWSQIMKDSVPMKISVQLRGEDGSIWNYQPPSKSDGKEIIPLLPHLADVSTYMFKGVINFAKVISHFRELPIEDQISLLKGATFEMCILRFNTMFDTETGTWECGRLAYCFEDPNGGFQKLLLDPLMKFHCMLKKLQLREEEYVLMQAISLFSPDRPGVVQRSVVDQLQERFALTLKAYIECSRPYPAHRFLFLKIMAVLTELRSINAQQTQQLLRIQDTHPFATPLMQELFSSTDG
Sequence of Cytochrome P450 2C19 (Homo sapiens) (P33261 whole entry, looked up): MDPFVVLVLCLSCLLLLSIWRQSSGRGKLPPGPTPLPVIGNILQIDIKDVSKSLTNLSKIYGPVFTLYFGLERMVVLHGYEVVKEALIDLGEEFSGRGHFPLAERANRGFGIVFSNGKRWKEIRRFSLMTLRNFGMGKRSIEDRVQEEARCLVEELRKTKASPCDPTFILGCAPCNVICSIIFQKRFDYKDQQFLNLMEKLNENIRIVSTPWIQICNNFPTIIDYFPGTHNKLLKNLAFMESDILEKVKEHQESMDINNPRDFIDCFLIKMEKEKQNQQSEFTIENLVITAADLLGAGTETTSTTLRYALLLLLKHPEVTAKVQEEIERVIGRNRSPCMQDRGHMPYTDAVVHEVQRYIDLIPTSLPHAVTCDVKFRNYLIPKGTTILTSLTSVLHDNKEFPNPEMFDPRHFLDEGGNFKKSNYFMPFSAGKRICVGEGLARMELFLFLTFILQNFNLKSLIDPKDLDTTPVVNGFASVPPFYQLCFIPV
Sequence of Cytochrome P450 2C9 (Homo sapiens) (P11712 whole entry, looked up): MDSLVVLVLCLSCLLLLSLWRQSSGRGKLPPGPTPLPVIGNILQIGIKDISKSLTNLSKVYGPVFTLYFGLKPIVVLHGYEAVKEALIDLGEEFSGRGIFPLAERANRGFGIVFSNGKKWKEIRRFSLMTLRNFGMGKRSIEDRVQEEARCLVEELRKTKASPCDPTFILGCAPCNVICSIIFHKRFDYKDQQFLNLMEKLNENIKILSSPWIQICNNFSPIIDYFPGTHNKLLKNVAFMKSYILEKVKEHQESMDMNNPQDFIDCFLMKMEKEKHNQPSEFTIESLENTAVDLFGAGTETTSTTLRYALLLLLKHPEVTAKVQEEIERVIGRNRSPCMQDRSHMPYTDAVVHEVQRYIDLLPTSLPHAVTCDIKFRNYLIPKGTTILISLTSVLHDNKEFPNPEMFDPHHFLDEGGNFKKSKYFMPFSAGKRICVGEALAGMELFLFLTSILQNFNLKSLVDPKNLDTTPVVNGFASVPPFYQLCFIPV
Sequence of Cytochrome P450 1A2 (Homo sapiens) (P05177 whole entry, looked up): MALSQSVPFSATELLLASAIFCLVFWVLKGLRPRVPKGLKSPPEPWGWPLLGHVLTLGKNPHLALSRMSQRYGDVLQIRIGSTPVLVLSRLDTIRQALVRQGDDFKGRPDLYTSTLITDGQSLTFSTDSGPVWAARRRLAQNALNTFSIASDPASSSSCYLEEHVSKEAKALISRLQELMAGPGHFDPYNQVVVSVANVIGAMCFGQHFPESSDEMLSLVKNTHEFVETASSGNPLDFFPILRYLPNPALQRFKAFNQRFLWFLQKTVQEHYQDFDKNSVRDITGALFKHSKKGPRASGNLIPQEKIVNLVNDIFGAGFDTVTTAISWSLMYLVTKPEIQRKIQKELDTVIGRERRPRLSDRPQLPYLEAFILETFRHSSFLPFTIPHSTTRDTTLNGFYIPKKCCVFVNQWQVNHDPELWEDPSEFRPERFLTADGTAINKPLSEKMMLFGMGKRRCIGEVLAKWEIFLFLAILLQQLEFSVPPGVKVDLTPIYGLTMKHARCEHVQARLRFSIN
Sequence of Cytochrome P450 3A4 (Homo sapiens) (P08684 whole entry, looked up): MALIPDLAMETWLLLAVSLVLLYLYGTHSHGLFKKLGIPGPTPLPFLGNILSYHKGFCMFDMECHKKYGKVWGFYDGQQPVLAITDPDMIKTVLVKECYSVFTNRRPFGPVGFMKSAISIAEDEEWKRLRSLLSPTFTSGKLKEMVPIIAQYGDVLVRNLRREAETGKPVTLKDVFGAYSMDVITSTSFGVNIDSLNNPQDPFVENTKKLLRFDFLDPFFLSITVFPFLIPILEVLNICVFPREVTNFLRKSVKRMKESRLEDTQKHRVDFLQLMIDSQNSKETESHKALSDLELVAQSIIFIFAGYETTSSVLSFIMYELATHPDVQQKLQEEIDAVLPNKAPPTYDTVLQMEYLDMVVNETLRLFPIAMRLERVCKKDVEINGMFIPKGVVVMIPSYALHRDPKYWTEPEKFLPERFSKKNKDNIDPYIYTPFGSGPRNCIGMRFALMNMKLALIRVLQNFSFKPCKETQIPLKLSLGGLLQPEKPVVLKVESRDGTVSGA
Sequence of Cytochrome P450 2D6 (Homo sapiens) (P10635 whole entry, looked up): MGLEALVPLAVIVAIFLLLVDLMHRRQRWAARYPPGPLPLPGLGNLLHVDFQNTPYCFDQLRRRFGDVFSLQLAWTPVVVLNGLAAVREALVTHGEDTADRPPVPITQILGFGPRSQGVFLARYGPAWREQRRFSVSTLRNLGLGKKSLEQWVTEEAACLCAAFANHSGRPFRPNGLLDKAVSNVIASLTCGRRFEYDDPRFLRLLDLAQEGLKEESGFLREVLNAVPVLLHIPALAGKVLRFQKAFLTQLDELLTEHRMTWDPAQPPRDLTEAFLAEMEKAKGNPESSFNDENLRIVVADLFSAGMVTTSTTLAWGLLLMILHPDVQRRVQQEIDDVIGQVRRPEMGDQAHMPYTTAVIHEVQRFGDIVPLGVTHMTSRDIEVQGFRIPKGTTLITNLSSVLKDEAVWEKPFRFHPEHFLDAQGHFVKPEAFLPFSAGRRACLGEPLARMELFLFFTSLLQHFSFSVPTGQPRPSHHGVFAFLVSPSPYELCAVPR

Take `NC(=O)N[C@@H](CCC(=O)O)C(=O)O`: the Potency entry in assay [1], in assay [3], in assay [5], in assay [6], in [8] and in [9] was “inactive” in each case. Further, the Potency entry in assay [10], in [11], in assay [12], in [13], in [14] and in assay [15] was “inactive” in each case. Moreover, the compound was classed as inactive in assay [2] and in assay [4]. Further, the max activation in assay [7] is -3.04%.

For the compound `O=C(CO)[C@@H](O)[C@H](O)[C@@H](O)CO`, the Potency result in assay [1], in assay [3], in [5], in assay [6], in [10] and in assay [11] was “inactive” each time. For the same compound, the Potency result in [12], in assay [13], in assay [14] and in assay [15] was “inactive” each time. In addition, the call in assay [2] and in [4] was inactive.

On to `CCCCS(=O)(=O)N[C@@H](Cc1ccc(OCCCCC2CCNCC2)cc1)C(=O)O`, for which the Potency result in assay [1], in [3], in assay [5], in [6], in assay [10] and in assay [11] was “inactive” throughout. Besides, the Potency entry in assay [12], in assay [13], in assay [14] and in assay [15] was “inactive” each time. The outcome in assay [2] and in assay [4] was inactive.

Regarding `CC(=O)OCC(=O)[C@@]1(O)[C@H](C)C[C@H]2[C@@H]3CCC4=CC(=O)C=C[C@]4(C)[C@@]3(F)[C@@H](O)C[C@@]21C`, the Potency entry in [1], in assay [3], in [5], in [6], in assay [8] and in [9] was “inactive” in each case. For the same compound, the Potency entry in assay [10], in assay [11], in assay [13] and in assay [14] was “inactive” each time. The result in assay [2] and in [4] was inactive.

Regarding `CC(=O)N1C[C@H](O)C[C@H]1C(=O)O`, the Potency entry in [1], in [3], in [5], in assay [6], in assay [8] and in assay [9] was “inactive” in each case. Further, the Potency entry in [10], in assay [11], in assay [12], in assay [13], in assay [14] and in [15] was “inactive” in each case. Also, the compound was called inactive in [2] and in [4]. For the same compound, the max activation in assay [7] was -1.61%.

In the case of `CCC(=O)OCc1ccccc1`, the Potency result in [1], in [3], in assay [5], in assay [6], in [10] and in [11] was “inactive” each time. Moreover, the Potency entry in assay [12], in assay [13], in assay [14] and in assay [15] was “inactive” throughout. Besides, the result in assay [2] and in [4] was inactive.

Regarding `CC[N+](C)(CC)CCOC(=O)C1c2ccccc2Oc2ccccc21`, the Potency entry in [1], in assay [3], in [5], in [6], in assay [8] and in assay [11] was “inactive” throughout. Further, the Potency result in assay [14] and in assay [15] was “inactive” each time. For the same compound, the call in assay [2] and in assay [4] was inactive. The max activation in [7] was 0.786%. Further, in assay [10], the Potency is 2.75 µM (active).

As to `C[C@@H]1C[C@H]2[C@@H]3C[C@H](F)C4=CC(=O)C(Cl)=C[C@]4(C)[C@@]3(F)[C@@H](O)C[C@]2(C)[C@@]1(O)C(=O)CO`, the Potency entry in assay [1], in assay [3], in [5], in assay [13] and in assay [14] was “inactive” in each case. In addition, the result in assay [2] and in assay [4] was inactive. For the same compound, the Potency in assay [6] was 2.11 µM (active); in [7], 0.1 µM (active); in assay [8], 12.6 µM (active); in assay [11], 8.71 µM (active).

In the case of `CN(C)[C@@H]1C(=O)C(C(=O)NCN2CCCC2)=C(O)[C@@]2(O)C(=O)C3=C(O)c4c(O)cccc4[C@@](C)(O)C3C[C@@H]12` (some centres undefined), the Potency result in assay [1], in assay [3], in [5], in [6], in assay [8] and in assay [9] was “inactive” throughout. Also, the Potency entry in assay [12], in assay [14] and in assay [15] was “inactive” throughout. Further, the compound was classed as inactive in [2] and in [4]. Further, the max activation in [7] is 1.07% and -3.86%. Further, the Potency in assay [13] is 17.4 µM (active).

`CN(C)CCCCCCN(C)C`: the Potency entry in assay [1], in [3] and in [5] was “inactive” in each case. Besides, the compound was called inactive in [2] and in [4].
